# According to article PMC7826789 (International Journal of Molecular Sciences, 2021):
# Tested on: CAMK2B
# Details: Compound Concentration (nM):1000
# 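Further: KINOMEscan scanMAX binding as percent activity remaining versus control; lower means stronger binding.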
row,Structure (SMILES),Percent Control [%]
1,NS(=O)(=O)c1ccc(N/N=C2\C(=O)Nc3ccc(C(=O)NCCc4c[nH]cn4)cc32)cc1 [GW300660X],100
2,NS(=O)(=O)c1ccc(N/N=C2\C(=O)Nc3ccc(-c4cnco4)cc32)cc1 [GW276655],78
3,NS(=O)(=O)c1ccc(Nc2ncc(-c3ccccc3)o2)cc1 [GW572399X],100
4,C/C(Nc1ccc(S(N)(=O)=O)cc1)=C1/C(=O)Nc2ccccc21 [GW335962X],72
5,Cl.O=S1CCN(Cc2ccc(-c3ccc4ncnc(Nc5ccc(OCc6ccccc6)c(F)c5)c4c3)o2)CC1 [GW576924A],100
6,CN(C)c1cc2c(Nc3ccc4c(cnn4Cc4ccccc4)c3)ncnc2cn1 [GW282974X],62
7,CCn1c(-c2nonc2N)nc2c(C#CC(C)(C)O)nc(OCCNC)cc21.Cl [GSK949675],100
8,CC(C)COC(=O)c1ccc2c(c1)/C(=C/Nc1ccc(S(N)(=O)=O)cc1)C(=O)N2 [GW416981X],71
9,CC1=C(C(=O)Nc2ccc3[nH]ncc3c2)C(c2ccc(Cl)c(Cl)c2)CC(=O)N1 (stereo not drawn) [GSK299115A],88
10,NS(=O)(=O)c1ccc(N/N=C2\C(=O)Nc3ccc(Cl)cc32)cc1 [GW280670X],100
11,COc1cc(C=NNc2ncnc3c2cnn3-c2ccccc2)ccc1O [GW513184X],100
12,COc1cc2ncnc(Nc3ccc4c(cnn4Cc4ccccc4)c3)c2cc1OC.Cl [GW282449A],100
13,COC(=O)Nc1nc2ccc(Oc3ccc(NC(=O)Nc4cc(C(F)(F)F)ccc4F)cc3)cc2s1.Cl [GW693917A],88
14,NS(=O)(=O)c1ccc(N/N=C2\C(=O)Nc3ccc(C(=O)NCc4ccncc4)cc32)cc1 [GW300657X],78
15,Cl.O=C(Nc1ccc(Oc2ccc3[nH]c(NC(=O)c4ccco4)nc3c2)cc1)Nc1cc(C(F)(F)F)ccc1F [GW683134A],79
16,COc1ccccc1-c1cc(/C=C2\C(=O)Nc3ncc(Br)cc32)cc(Br)c1O [GW442130X],88
17,CN1CCN(C(=O)c2ccc(NC(=O)Nc3ccc(N(C)c4ccnc(Nc5ccc(CS(C)(=O)=O)cc5)n4)cc3)cc2)CC1.Cl [GW830263A],86
18,Cc1cc(O)cc(C)c1/C=C/c1cncc(C(N)=O)c1 [GW435821X],100
